Among the data in PubChem BioAssay (Tox21) are Potency and outcome values, retold here.

The target of assay [1] is Peroxisome proliferator-activated receptor delta (Homo sapiens) (UniProt Q03181). Kind of assay: qHTS assay to identify small molecule agonists of the peroxisome proliferator-activated receptor delta (PPARd) signaling pathway (AID 743212; calls by dose curve). The essentials: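 Read-out: beta-lactamase FRET fluorescence after 2 h room-temperature incubation with LiveBLAzer B/G substrate. Cells were HEK293H carrying a UAS-bla reporter for PPARd, treated at 37 C with DMSO-dissolved compounds.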
(qHTS replaces the single test concentration by a dilution series.)

Assay [2] is described as follows: qHTS assay to identify small molecule antagonists of the farnesoid-X-receptor (FXR) signaling pathway - cell viability counter screen (AID 743221; active = well fitted cell-killing curve with a large enough effect in the repeat runs, not every such curve was filed as active; also: nearly all actives have a fitted effect of over 50% in size). The essentials: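 Luminescence from CellTiter-Glo measures cytotoxicity in GeneBLAzer FXR-UAS-bla HEK 293T cells. Cells were exposed to compounds with 50 uM chenodeoxycholic acid (final) for 16 h at 37 C, in wells also used for the reporter readout.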

The target in assay [3] is Vitamin D3 receptor (Homo sapiens) (UniProt P11473). Briefly: qHTS assay to identify small molecule agonists of the vitamin D receptor (VDR) signaling pathway (AID 743222; calls by dose curve). The essentials: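 Using LiveBLAzer B/G FRET detection, agonism was scored in VDR-bla cells exposed overnight (16 h, 37C) to DMSO-dissolved compounds; substrate incubation was 2 h at room temperature.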

Assay [4] can be described thus: qHTS assay to identify small molecule agonists of the vitamin D receptor (VDR) signaling pathway - cell viability counter screen (AID 743224). Also: nearly all actives have a fitted effect of over 50% in size. Also: potency is read from the fitted curve at half-maximal effect. Put shortly: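 Counter screen for cytotoxicity: VDR-bla cells at 2,000 cells/well, 16 h compound exposure, then CellTiter-Glo luminescence after the beta-lactamase measurement.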
A short description of assay [5]: qHTS assay to identify small molecule agonists of the endoplasmic reticulum stress response signaling pathway (AID 1159516; active = well fitted activation curve with a large enough effect in the signal ratio in the repeat runs, not every such curve was filed as active; the % refers to the signal ratio). The essentials: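 For this screen, HeLa cells stably carrying beta-lactamase under the ER stress response element received test compounds, positive controls or DMSO for 5 hr at 37 C; B/G FRET substrate was then added and dual-wavelength emission recorded.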

Assay [6] can be described thus: qHTS assay to identify small molecule agonists of the endoplasmic reticulum stress response signaling pathway - cell viability counter screen (AID 1159517; calls by dose curve; also: nearly all actives have a fitted effect of over 50% in size; also: potency is read from the fitted curve at half-maximal effect). Put shortly: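 Steps: seed 1,500 ESRE-bla HeLa cells per well; incubate overnight at 37 C, 5% CO2; add compounds in DMSO for 5 hr; run FRET substrate 2 hr RT; add CellTiter-Glo, wait 30 min, read luminescence.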

Assay [7] has as its target Nuclear receptor ROR-gamma (Homo sapiens) (UniProt P51449). Kind of assay: qHTS assay to identify small molecule antagonists of the retinoid-related orphan receptor gamma (ROR-gamma) signaling pathway (AID 1159521; also: nearly all actives have a fitted effect of over 50% in size; also: potency is read from the fitted curve at half-maximal effect). Put shortly:
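CHO Tet-on RORγ, RORE-luc reporter. Cpd 2 h pre-incubation, then dox hyclate 1 uM final, 16 h, 37 C/5% CO2. ONE-Glo luminescence; decrease = antagonist.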

The nature of assay [8]: qHTS assay to identify small molecule agonists of the peroxisome proliferator-activated receptor delta (PPARd) signaling pathway - cell viability counter screen (AID 743211). Also: nearly all actives have a fitted effect of over 55% in size. Also: potency is read from the fitted curve at half-maximal effect. The essentials: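 HEK293H PPARd-bla, 3000 cells/well; 5 h preincubation 37C/5% CO2; cpd in DMSO, 17 h 37C; B/G FRET substrate 2 h RT; CellTiter-Glo 30 min RT, luminescence.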
Assay [9] can be described thus: qHTS assay to identify small molecule antagonists of the peroxisome proliferator-activated receptor delta (PPARd) signaling pathway - cell viability counter screen (AID 743213). Also: nearly all actives have a fitted effect of over 50% in size. Also: potency is read from the fitted curve at half-maximal effect. Put shortly:
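CellTiter-Glo was added to PPARd-bla HEK293H wells following 17 h compound treatment in the presence of 300 nM L165041. Luminescence was recorded after 30 min at room temperature.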

The target in assay [10] is Bile acid receptor (Homo sapiens) (UniProt Q96RI1). Kind of assay: qHTS assay to identify small molecule antagonists of the farnesoid-X-receptor (FXR) signaling pathway (AID 743217; active = well fitted inhibition curve with a large enough effect in the signal ratio in the repeat runs, not every such curve was filed as active; the % refers to the signal ratio). Put shortly:
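Quantitative HTS, beta-lactamase reporter format: FXR-UAS-bla HEK 293T cells co-treated 16 h at 37 °C with compounds and 50 uM final chenodeoxycholic acid, then read by B/G FRET fluorescence.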

The target is the same in assay [11]. Kind of assay: qHTS assay to identify small molecule agonists of the farnesoid-X-receptor (FXR) signaling pathway (AID 743220; active = well fitted activation curve with a large enough effect in the signal ratio in the repeat runs, not every such curve was filed as active; the % refers to the signal ratio). Put shortly: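 FXR-UAS-bla HEK 293T cells carrying a UAS-driven beta-lactamase reporter were plated for 5 h at 37C/5% CO2, then exposed to DMSO-dissolved Tox21 10K compounds for 16 h at 37C. A LiveBLAzer B/G FRET substrate was loaded for 2 h at room temperature before fluorescence reading.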

Assay [12] has as its target Vitamin D3 receptor (Homo sapiens) (UniProt P11473). Briefly: qHTS assay to identify small molecule antagonists of the vitamin D receptor (VDR) signaling pathway (AID 743223; active = well fitted inhibition curve with a large enough effect in the signal ratio in the repeat runs, not every such curve was filed as active; the % refers to the signal ratio). The essentials: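 Antagonist mode uses 1alpha,25-dihydroxyvitamin D3 at 3 nM final as stimulus. VDR-bla cells receive compounds in DMSO, incubate 16 h at 37C, then a beta-lactamase FRET substrate for 2 h at room temperature before fluorescence measurement.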

Assay [13] can be described thus: qHTS assay to identify small molecule antagonists of the vitamin D receptor (VDR) signaling pathway - cell viability counter screen (AID 743225). Also: nearly all actives have a fitted effect of over 50% in size. Also: potency is read from the fitted curve at half-maximal effect. Put shortly: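 Read-out: CellTiter-Glo luminescence measured 30 min after reagent addition at room temperature. Cells were VDR-bla HEK 293T exposed 16 h at 37C, 5% CO2, to compound with 3 nM final calcitriol agonist.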

Assay [14] in a line: qHTS assay to identify small molecule agonists of the AP-1 signaling pathway - cell viability counter screen (AID 1159525; calls by dose curve; also: nearly all actives have a fitted effect of over 55% in size; also: potency is read from the fitted curve at half-maximal effect). Put shortly:
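Same-well cytotoxicity counter screen of the Tox21 10K library in ME-180 cells. The readout is ATP-dependent luminescence after 5 h compound treatment. Data are normalised to DMSO and tetra n-octyl ammonium bromide controls.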

Assay [15] can be described thus: qHTS assay to identify small molecule agonists of the AP-1 signaling pathway (AID 1159526; calls by dose curve).
For assay [16], the target named is Peroxisome proliferator-activated receptor delta (Homo sapiens) (UniProt Q03181). Briefly: qHTS assay to identify small molecule antagonists of the peroxisome proliferator-activated receptor delta (PPARd) signaling pathway (AID 743215; active = well fitted inhibition curve with a large enough effect in the signal ratio in the repeat runs, not every such curve was filed as active; the % refers to the signal ratio;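 also: cells stimulated with agonist L165041 at 300 nM final during compound exposure; series mostly up to about 62 µM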). Put shortly:
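Screen format: qHTS, antagonist mode. HEK293H PPARd-bla cells received compound and 300 nM L165041 (final), 17 h, 37 C. Beta-lactamase detected via FRET substrate fluorescence, 2 h, room temperature.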

Assay [17] can be described thus: qHTS assay to identify small molecule antagonists of the retinoid-related orphan receptor gamma (ROR-gamma) signaling pathway - cell viability counter screen (AID 1159520). Also: nearly all actives have a fitted effect of over 50% in size. Also: potency is read from the fitted curve at half-maximal effect. The essentials: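 Tet-on ROR gamma CHO cells were given compounds for 2 hr, then doxycycline hyclate at 1 uM final, and incubated 16 hr at 37 C. Viability was measured as ATP content by CellTiter-Glo luminescence.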

Assay [18] can be described thus: qHTS assay to identify small molecule agonists of the farnesoid-X-receptor (FXR) signaling pathway - cell viability counter screen (AID 743218). Also: nearly all actives have a fitted effect of over 45% in size. Also: potency is read from the fitted curve at half-maximal effect. Put shortly: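 Same-well cytotoxicity check on FXR-UAS-bla HEK 293T cells: 5 h attachment, 16 h compound at 37 C, CellTiter-Glo luminescence read at room temperature after 30 min.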

The structures appear in SMILES notation. Inconclusive results are not listed. The source holds several records for some structures; these can differ, active in one and inactive in another. Activity calls are given as the source filed them. Unless noted, calls follow the shape of the dose curve; as a rule, active = well fitted curve in the direction sought with a large enough effect in the repeat runs; inconclusive = weak or mixed curves; inactive = no such curve, though single readings can be large; an effect the other way counts as inactive or inconclusive.

Vitamin D3 receptor (Homo sapiens), sequence (P11473 whole entry, looked up): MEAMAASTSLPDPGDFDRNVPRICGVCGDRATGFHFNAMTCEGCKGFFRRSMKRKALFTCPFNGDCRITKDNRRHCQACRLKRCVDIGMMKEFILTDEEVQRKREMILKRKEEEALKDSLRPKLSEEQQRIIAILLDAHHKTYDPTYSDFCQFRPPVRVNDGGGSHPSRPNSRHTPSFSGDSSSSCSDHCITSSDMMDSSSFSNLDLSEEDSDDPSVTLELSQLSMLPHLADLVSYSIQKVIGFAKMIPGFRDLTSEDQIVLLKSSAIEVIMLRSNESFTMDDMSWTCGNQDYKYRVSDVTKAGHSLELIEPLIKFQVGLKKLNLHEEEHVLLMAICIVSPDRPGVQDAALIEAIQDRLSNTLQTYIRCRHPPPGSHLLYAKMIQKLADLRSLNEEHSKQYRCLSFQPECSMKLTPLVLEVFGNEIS
Peroxisome proliferator-activated receptor delta (Homo sapiens), sequence (Q03181 whole entry, looked up): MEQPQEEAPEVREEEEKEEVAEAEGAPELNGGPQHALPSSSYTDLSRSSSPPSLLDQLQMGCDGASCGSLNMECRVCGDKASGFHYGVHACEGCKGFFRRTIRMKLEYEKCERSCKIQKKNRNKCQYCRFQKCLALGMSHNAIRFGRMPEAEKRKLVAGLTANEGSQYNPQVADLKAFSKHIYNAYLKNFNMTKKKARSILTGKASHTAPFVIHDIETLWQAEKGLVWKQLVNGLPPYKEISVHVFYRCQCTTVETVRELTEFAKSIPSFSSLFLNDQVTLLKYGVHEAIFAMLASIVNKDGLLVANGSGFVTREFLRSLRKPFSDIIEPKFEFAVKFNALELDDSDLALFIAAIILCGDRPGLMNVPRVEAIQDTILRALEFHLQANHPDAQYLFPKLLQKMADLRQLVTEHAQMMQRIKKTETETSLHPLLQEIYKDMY
Bile acid receptor (Homo sapiens), sequence (Q96RI1 whole entry, looked up): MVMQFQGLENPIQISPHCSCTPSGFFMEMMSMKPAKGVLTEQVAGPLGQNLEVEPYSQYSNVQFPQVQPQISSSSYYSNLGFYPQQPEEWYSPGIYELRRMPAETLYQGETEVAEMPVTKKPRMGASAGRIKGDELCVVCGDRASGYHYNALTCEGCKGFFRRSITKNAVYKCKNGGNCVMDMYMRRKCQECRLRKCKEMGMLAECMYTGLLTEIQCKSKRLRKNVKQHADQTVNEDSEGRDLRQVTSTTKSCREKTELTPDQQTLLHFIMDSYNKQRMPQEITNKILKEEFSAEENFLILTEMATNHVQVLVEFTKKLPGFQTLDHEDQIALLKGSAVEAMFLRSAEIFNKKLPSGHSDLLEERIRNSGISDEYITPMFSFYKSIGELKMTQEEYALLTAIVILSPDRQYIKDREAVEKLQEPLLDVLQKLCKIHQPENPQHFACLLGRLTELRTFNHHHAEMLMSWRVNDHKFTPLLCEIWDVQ

With `CC(C)N1C(=O)N(c2ccccc2)CSC1=NC(C)(C)C`, the Potency result in assay [1], in assay [2], in assay [3], in assay [5] and in [6] was “inactive” each time. The figures for the Potency in assay [4] and in assay [7] were 49 µM (active) and 43.3 µM (active), respectively.

On to `ClC(Cl)=C(Cl)Cl`, for which the Potency entry in [8], in assay [9], in assay [10], in assay [2], in assay [3] and in [12] was “inactive” each time. The Potency entry in assay [4], in assay [13], in assay [5], in assay [6], in [7] and in assay [14] was “inactive” in each case. Further, the Potency entry in [15] was “inactive”. In addition, the call in [11] was inactive.

Take `O=C(CCCN1CCC2(CC1)C(=O)NCN2c1ccccc1)c1ccc(F)cc1`: the Potency result in assay [8], in assay [1], in assay [9], in assay [16], in [10] and in [2] was “inactive” in each case. For the same molecule, the Potency entry in [3], in [12], in assay [6], in assay [17], in [7] and in assay [14] was “inactive” throughout. Besides, the call in assay [11] was inactive.

For the molecule `ClC1=C(Cl)[C@]2(Cl)[C@@H]3[C@@H]4C[C@@H]([C@H]5O[C@@H]45)[C@@H]3[C@@]1(Cl)C2(Cl)Cl`, the Potency in [8] is 49 µM (active); in assay [18], 56.4 µM (active); in assay [4], 30.6 µM (active); in [6], 54.9 µM (active); in assay [17], 61.1 µM (active); in assay [7] it was 19.3 µM (active). In addition, the Potency in assay [14] is 43.6 µM (active).

Regarding `Cc1cc(SCc2sc(-c3ccc(C(F)(F)F)c(F)c3)nc2C)ccc1OCC(=O)O`, the Potency was 38.9 µM (active) in assay [8], 12.3 µM (active) in [9], 49 µM (active) in assay [4] and 21.9 µM (active) in [13]. The Potency entry in [2], in [5], in assay [7] and in assay [14] was “inactive” in each case.

Take `CS(=O)(=O)c1ccc(C(=O)C2C(=O)CCCC2=O)c([N+](=O)[O-])c1`: the Potency result in assay [8], in assay [2], in assay [5], in [17] and in [14] was “inactive” throughout. In addition, in [11], the result was inactive.

As to `CC(=O)Nc1ccc2c(c1)Cc1ccccc1-2`, the Potency entry in assay [16], in [18], in assay [2], in [4], in [13] and in assay [5] was “inactive” throughout. Further, the Potency entry in assay [17], in assay [7], in assay [14] and in assay [15] was “inactive” in each case.

As to `Nc1ccc([N+](=O)[O-])cc1Cl`, the Potency result in assay [17], in assay [7], in assay [14] and in assay [15] was “inactive” in each case.

With `Clc1ccc(CO/N=C(\Cn2ccnc2)c2ccc(Cl)cc2Cl)c(Cl)c1`, the Potency entry in assay [8], in [1], in assay [9], in [16], in assay [2] and in assay [3] was “inactive” in each case. The Potency result in [4] is “inactive”. For the same molecule, the Potency in [6] is 23.9 µM (active); in assay [17], 26.6 µM (active); in assay [7], 26.6 µM (active).

Turning to `c1cc[c]([Sb]([c]2ccccc2)[c]2ccccc2)cc1`, in [17], the Potency entry is “inactive”. Further, in assay [7], the Potency is 61.1 µM (active).

In the case of `ClC1=C(Cl)C2(Cl)C3C(Cl)C=CC3C1(Cl)C2(Cl)Cl` (stereo unspecified), the Potency entry in assay [1], in assay [9], in assay [16], in assay [2] and in assay [13] was “inactive” throughout. The Potency in assay [4] is 43.6 µM (active); in assay [6] it was 55.2 µM (active); in [17], 68.9 µM (active); in [7] it was 61.4 µM (active) and inactive; in assay [14], 43.8 µM (active).
